{"source": "PubChem BioAssay (EPA / NIEHS)", "key": {"[1]": {"assay": "CEETOX_H295R_ANDR_noMTC: CeeTox H295R High-throughput Steroidogenesis Assay for Androstenedione (ANDR), maximum tolerated concentration (MTC) filtered results only (AID 2283915)", "settings": "actives raise or lower the signal", "outline": "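Androstenedione secreted into medium was measured by LC-MS/MS after MTBE extraction. Human adrenal H295R cells received 10 uM forskolin for 48 h before 48 h chemical exposure (0.1% DMSO). Gain or loss fitted against DMSO, including concentrations above the MTT-derived MTC.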"}, "[2]": {"assay": "CEETOX_H295R_ESTRADIOL_noMTC: CeeTox H295R High-throughput Steroidogenesis Assay for Estradiol, maximum tolerated concentration (MTC) filtered results only (AID 2283919)", "settings": "actives raise or lower the signal", "outline": "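Readout: dansyl-derivatized estradiol quantified by LC-MS/MS in medium from H295R cells dosed 48 h (0.1% DMSO) following 48 h forskolin (10 uM) prestimulation. Gain or loss of signal fitted against DMSO; no MTC filtering applied.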"}, "[3]": {"assay": "CEETOX_H295R_ESTRONE_noMTC: CeeTox H295R High-throughput Steroidogenesis Assay for Estrone, maximum tolerated concentration (MTC) filtered results only (AID 2283921)", "settings": "actives raise or lower the signal", "outline": "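Estrone in spent medium, quantified by tandem MS following dansyl chloride derivatization, after 48 h chemical exposure (0.1% DMSO) of forskolin-prestimulated (10 uM, 48 h) H295R cells; concentrations not MTC-filtered, bidirectional fit against DMSO.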"}, "[4]": {"assay": "CEETOX_H295R_TESTO_noMTC: CeeTox H295R High-throughput Steroidogenesis Assay for Testosterone (TESTO), maximum tolerated concentration (MTC) filtered results only (AID 2283924)", "settings": "actives raise or lower the signal", "outline": "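Medium testosterone, measured by HPLC-MS/MS after liquid-liquid extraction, was fitted in both directions relative to DMSO without MTC filtering. Adrenal H295R cells received 48 h chemical exposure (0.1% DMSO final) after 48 h forskolin (10 uM) prestimulation; viability by MTT.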"}, "[5]": {"biological_target": "Thyroid hormone receptor alpha (Rattus norvegicus) + Thyroid hormone receptor beta (Rattus norvegicus) (UniProt P18113+P63059)", "sequence (P63059 whole entry, looked up)": "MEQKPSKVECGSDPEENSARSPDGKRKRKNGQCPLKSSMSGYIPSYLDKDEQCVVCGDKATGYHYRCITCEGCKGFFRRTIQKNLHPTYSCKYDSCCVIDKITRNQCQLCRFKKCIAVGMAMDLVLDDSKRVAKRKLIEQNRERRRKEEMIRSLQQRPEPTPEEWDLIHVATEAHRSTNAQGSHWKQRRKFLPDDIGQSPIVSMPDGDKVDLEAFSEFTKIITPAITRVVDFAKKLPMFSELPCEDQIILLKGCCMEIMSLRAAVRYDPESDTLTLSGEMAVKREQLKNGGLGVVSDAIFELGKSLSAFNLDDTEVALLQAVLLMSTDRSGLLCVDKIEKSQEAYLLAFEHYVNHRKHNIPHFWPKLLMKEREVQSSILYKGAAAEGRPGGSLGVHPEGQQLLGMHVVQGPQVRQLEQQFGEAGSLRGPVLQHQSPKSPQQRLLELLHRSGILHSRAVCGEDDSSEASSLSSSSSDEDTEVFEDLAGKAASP", "sequence (P18113 whole entry, looked up)": "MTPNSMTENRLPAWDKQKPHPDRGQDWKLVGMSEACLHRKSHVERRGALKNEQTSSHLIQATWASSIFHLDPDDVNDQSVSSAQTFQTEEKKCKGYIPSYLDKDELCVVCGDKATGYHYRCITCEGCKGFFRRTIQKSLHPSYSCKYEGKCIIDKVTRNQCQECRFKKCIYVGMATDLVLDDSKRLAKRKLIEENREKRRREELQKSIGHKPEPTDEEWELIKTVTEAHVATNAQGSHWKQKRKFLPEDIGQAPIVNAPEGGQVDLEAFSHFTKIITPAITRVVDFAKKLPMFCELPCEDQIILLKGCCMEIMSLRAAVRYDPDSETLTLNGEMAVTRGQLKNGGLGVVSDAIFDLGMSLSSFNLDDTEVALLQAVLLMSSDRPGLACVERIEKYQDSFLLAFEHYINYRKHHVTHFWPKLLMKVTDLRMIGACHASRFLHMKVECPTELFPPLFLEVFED", "assay": "TOX21_TR_LUC_GH3_Agonist_Followup: Tox21 GH3 Thyroid Hormone Receptor Agonism Luciferase Follow-Up Assay (AID 2283939; active = hit-call score of the fitted dose curve at least 0.9, where 1 is the maximum)", "method": "TOX21_TR_LUC_GH3_Agonist_Followup is a secondary assay for specificity for the TOX21_TR_LUC_GH3_Agonist assay. TOX21_TR_LUC_GH3_Agonist_Followup is a cell-based, single-readout assay that uses GH3, a rat pituitary gland cell line, with measurements taken at 28 hours after chemical dosing in a 1536-well plate.TOX21_TR_LUC_GH3_Agonist_Followup is one of one assay component(s) measured or calculated from the TOX21_TR_LUC_GH3_Agonist_Followup assay. It is designed to make measurements of luciferase induction, a form of inducible reporter, as detected with bioluminescence signals by […] technology.Data from the assay component TOX21_TR_LUC_GH3_Agonist_Followup was analyzed into 1 assay endpoint. This assay endpoint, TOX21_TR_LUC_GH3_Agonist_Followup, was analyzed in the positive analysis fitting direction relative to DMSO as the negative control and baseline of activity. Using a type of inducible reporter, gain-of-signal activity can be used to understand changes in the reporter gene as they relate to the gene THRA and THRB in the GH3 cell line using a luciferase reporter. Furthermore, this assay endpoint can be referred to as a primary readout, because the performed assay has only produced 1 assay endpoint. This assay endpoint is designated followup because it was a confirmatory screen following the primary qHTS assay. […]"}}, "note": "Records with an inconclusive call do not appear. Calls of active or inactive are those of the source. Rule for the calls, unless noted: active = hit-call score of the fitted dose curve at least 0.9, where 1 is the maximum; inactive = score below 0.9.", "data": [{"smiles": "CCCCCCCCOC(=O)c1ccccc1C(=O)OCCCCCCCC", "values": [{"measurement": "outcome", "setting": "[1]", "value": "inactive"}, {"measurement": "outcome", "setting": "[2]", "value": "inactive"}, {"measurement": "outcome", "setting": "[3]", "value": "inactive"}, {"measurement": "outcome", "setting": "[4]", "value": "inactive"}]}, {"smiles": "Cc1cc(O)ccc1Cl", "values": [{"measurement": "outcome", "setting": "[5]", "value": "inactive"}]}]}
